# Screening data (PubChem BioAssay)
# The full list was thinned out, with hits kept by preference.
# Pf Dd2 inh = blocks in vitro growth of P. falciparum Dd2; P. falciparum Dd2 growth, SYBR Green, 72 h; Potency, µM (top dose mostly 28.9 µM), for the others: at the highest dose activity, negative = inhibition, usual class: inhibitors; 120,000 compounds, 4.3% hits; active means well fitted inhibition curve with a large enough effect;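 further: plate controls were DMSO vehicle for no effect and reference drug for full effect; nearly all actives have a fitted effect of over 65% in size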
#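 Readout: SYBR Green fluorescence, 485 nm excitation, 535 nm emission, after ~16 h lysis at 37C. Before that, Dd2-infected red cells (2.5% hematocrit) grew 72 h with compound, 29 uM top final concentration.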
# The depositor's hits bear a star; i = inactive; ! = a repeat was not active; [ ] = dose if it differs, or a comment. Potency means the concentration at half of the fitted maximal effect.
SMILES,Pf Dd2 inh
COc1ccc(C(=O)N[C@@H]2CCC[C@@H]2C(=O)NCCCN2CCCc3ccccc32)cc1,11µM*
COc1ccc(OC)c(NC(=O)c2c(NCc3ccc(OC)c(OC)c3)sc3c2CCC3)c1,7.9µM*
O=c1cc(C2CC(NC3CCC4(CCNCC4)CC3)C2)nc(C2CC2)[nH]1 (stereo not drawn),2%
O=[N+]([O-])c1cccc(-c2ncc[nH]2)c1,-12%[76.6 µM]
O=C1CC2CCN(Cc3cccc(C(F)(F)F)c3)CC2CCN1 (stereo not drawn),-10%
CC(=O)NC[C@@H]1C=C(C)[C@H](Cc2nc3ccccc3n2C)C[C@H]1C(C)C,i
CC(=O)N1CCC(Cc2ccc(C(=O)O)cc2)CC1,8%
O=C1NCc2ccccc2CC12CCCN2Cc1ccc2ccccc2n1 (stereo not drawn),5%
O=C1COCCN1C1CCN(Cc2ccsc2)CC1,15%[44.1 µM]
CS(=O)(=O)c1ccc(CN2CCOC[C@H]2c2ncc(-c3ccc(Cl)s3)[nH]2)cc1,i
COc1ccc(NC(=O)O[C@@H]2CO[C@H]3[C@@H]2OC[C@@H]3NC(=O)Nc2cccc(C(F)(F)F)c2)cc1,-25%
Nc1nc(C2CC(N)C2)cc(N2CCN(CC(=O)N3CCCCC3)CC2)n1 (stereo not drawn),6%
Cc1ccccc1-c1nc(N2CCOCC2)cc2c1CN(c1ccccc1)C2=O,-5%[44.1 µM]
COc1ccc(CCN(Cc2ccccc2F)CC2(O)CCCNC2)cc1 (stereo not drawn),13µM*
COc1ccc2[nH]c3c(c2c1)CCN(C)C31CCN(C(=O)c2cccn2C)CC1,-14%
Cc1cccc(C(C(=O)N2CCC(CCn3ccnc3C)CC2)N(C)C)c1 (stereo not drawn),7.9µM*
CN(C(=O)CN1C(=O)NC2(CCCCC2)C1=O)c1ccccc1,6%
O=S(=O)(Cc1ccccc1)N[C@H]1CO[C@H]2[C@@H]1OC[C@@H]2n1nnnc1Oc1ccc(-n2ccnc2)cc1,-19%
CC1CCN(c2nc3c(S(=O)(=O)c4ccc(Cl)cc4)nnn3c3ccsc23)CC1,22%
COc1ccc(C)cc1NC(=O)Cn1nc2n(c1=O)CCCCC2,9%
O=C(CCCn1cnnn1)N[C@@H]1COCC[C@@H]1OCC1CCC1,-24%
COc1ccc(NC(=O)CCC2CCCN(C(=O)c3ccccc3SC)C2)cc1Cl (stereo not drawn),i
O=C(Cc1ccccc1)N1CC2CC(C1)[C@H]1CCCC(=O)N1C2 (stereo partly drawn),0%
COCC(=O)N1CCC(O)(c2csc(CN3CCc4ccccc4C3)n2)CC1,i
O=C(O)CC1(CC(=O)N2CCN3C(=O)c4cc(-c5ccsc5)ccc4NC(=O)[C@@H]3C2)CCCC1,i
SMILES,Pf Dd2 inh
O=C(COc1ccc(Cl)cc1)Nc1ccc(-c2nnc3n2CCCC3)cc1,i
COc1cc(C(=O)N[C@H]2[C@@H]3CCO[C@@H]3[C@@H]2C2CCCC2)ccn1,-11%
CCN(CC)C(=O)c1sc2c(c1C)c(=O)n(Cc1ccccc1)c(=O)n2Cc1c(C)cc(C)cc1C,10µM*
O=C1C(N2CCN(S(=O)(=O)Cc3cccc(Cl)c3)CC2)CCN1Cc1cccnc1 (stereo not drawn),6%
CC(C)CNc1ccc2c(n1)C(C)(C(=O)Nc1ccn(C)n1)CN(Cc1ccccc1)C2 (stereo not drawn),-14%[44.1 µM]
Cc1c(CC(=O)NC2CCOCC2)c2c(n1CCc1ccccc1)CCCC2=O,10µM*
Cn1ccnc1C(=O)N1CCC(C(=O)N2CCCCCCNC(=O)CC2)CC1,6%
O=C(Cn1c2c(c(=O)n1Cc1ccccc1)CCN(Cc1ccccc1)C2)NCc1ccc2c(c1)OCO2,-6%
C#CCN(C)Cc1nc(C2(O)CCN(C(=O)c3ccccc3)CC2)cs1,-11%[44.1 µM]
Cc1ccc(NC(=O)CN(C)S(=O)(=O)c2cccc3cccnc23)cc1F,i
CC(C)Oc1cc(F)cc(-c2cc(NCCO)ncn2)c1,-22%
COc1ccc(CNC(=O)CSc2ncc3c(n2)-c2ccc(Cl)cc2N(Cc2ccccc2)S3(=O)=O)cc1,-14%
COc1cccc(-c2ccc(CN3CCCC(c4nc5ccc(C)cc5c(=O)[nH]4)C3)cc2)c1 (stereo not drawn),7.9µM*!
Cc1nn(-c2ccc(F)cc2)c(Oc2ccc(F)cc2F)c1CCC(=O)N1CCCC1,-8%
O=C(NC1CCN(c2cc(-c3cccs3)[nH]n2)C1)c1ccc2[nH]ccc2c1 (stereo not drawn),i
Cc1ccc(S(=O)(=O)N2CCC(CCC(=O)NCCCc3ccccc3)CC2)cc1,i
CNC(=O)c1cccc(-c2cnc(Nc3ccc(Cl)cn3)c3c2CCO3)c1,i
CCc1cccc(NC(=O)Cn2c(=O)n(CC3CCC(C(=O)NCCc4ccccc4)CC3)c(=O)c3ccccc32)c1 (stereo not drawn),3.5µM*
COc1ccccc1Nc1c2c(nc3ccc(NC(=O)c4ccccc4F)cc13)CCCC2,3.5µM*
Cn1cc(-c2cc(=O)c3ccnc(NC4CCOCC4)c3o2)cn1,-27%[44.1 µM]
COc1ccc(OC)c(CN2CCC3(CC2)OCCN(Cc2ccccc2)C3=O)c1,-19%[44.1 µM]
CCN1CCCC(c2nc3ccc(C)cc3c(=O)[nH]2)C1 (stereo not drawn),-17%[44.1 µM]
